Assay outcomes: PubChem BioAssay, National Center for Advancing Translational Sciences (NCATS)
D1 agonist: human D1 receptor agonism | P21728 | HEK293 T-REx D1 cells, calcium flux, agonist mode | activation, % at 2 µM | 360,000 compounds, 1% hits | AID 504660; in the data active = activation above about 30%
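Agonism was scored from calcium flux recorded over 180 s (1 read/s) after pintool compound addition, following a 10-cycle baseline. Cells were inducible force-coupled HEK293 TREx D1, plated overnight at 30 C and loaded with no-wash calcium dye.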
DRD3 antagonist: antagonists of human D3 dopamine receptor. max response, negative = inhibition, %. 360,000 compounds, 2.5% hits. AID 652054. P35462. D3R cells, DiscoveRx beta-arrestin luminescence, antagonist mode; stronger effect = lower value; in the data active = max response below about -50%
Target sequence (P35462 whole entry, looked up): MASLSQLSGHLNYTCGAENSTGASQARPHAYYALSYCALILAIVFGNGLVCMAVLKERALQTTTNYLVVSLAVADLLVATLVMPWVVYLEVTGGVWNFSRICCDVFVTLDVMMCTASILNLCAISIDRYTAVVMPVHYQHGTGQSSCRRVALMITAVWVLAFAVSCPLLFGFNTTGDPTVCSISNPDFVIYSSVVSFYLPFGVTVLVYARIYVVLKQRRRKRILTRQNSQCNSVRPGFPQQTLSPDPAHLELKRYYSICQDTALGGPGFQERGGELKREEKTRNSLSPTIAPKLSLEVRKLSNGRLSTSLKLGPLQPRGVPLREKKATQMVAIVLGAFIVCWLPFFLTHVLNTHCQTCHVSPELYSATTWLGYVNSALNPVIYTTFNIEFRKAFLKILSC
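Cells expressing the human receptor were seeded at 1500 cells/well, incubated overnight at 37 degrees C in 5% CO2, then exposed to library compounds with dopamine controls for 90 minutes at 37 degrees C before luminescent detection.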
D1 antag: antagonists of human D1 dopamine receptor; HEK293 TREx D1 cells, calcium flux, dopamine EC80; stronger effect = lower value; activity change, negative = inhibition, % at 10 µM; 360,000 compounds, 3.2% hits; in the data active = activity change below about -30%
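HEK293 T-REx cells expressing inducible, force-coupled D1 receptor; no-wash Ca dye, 30–90 min RT. Cmpd → 180 s read at 1 Hz → EC80 DA → 180 s read.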
D1 PAM: human D1 dopamine receptor positive modulation; P21728; HEK293 TREx D1 cells, calcium flux, dopamine EC20 potentiation; potentiation, % at 10 µM; 360,000 compounds, 0.036% hits; AID 504651; in the data active = potentiation above about 30%
DRD3 agonist: D3 dopamine receptor (human) agonism. D3R DiscoveRx beta-arrestin cells, luminescence, 90 min. max activation, %. 410,000 compounds, 0.58% hits. P35462; in the data active = max activation above about 30%
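Cells at 1500/well, incubated overnight, then treated with pinned compounds (dopamine as control) for 90 min at 37 degrees C. DiscoveRx reagent added for 30 - 60 minutes at room temperature; luminescence read.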
Hits are given with their value. Only some compounds are listed: those with a hit (about 6% of all), similar ones and a draw of the others.

How did CC1(C)C(C=C(Cl)Cl)C1C(=O)Nc1ccc([N+](=O)[O-])cc1 (stereo unspecified) do in these assays?
D1 agonist: inactive; DRD3 antagonist: inconclusive; D1 antag: -31; D1 PAM: inactive; DRD3 agonist: inactive

How did CCn1c(C)c(CS(=O)(=O)c2ccccc2)[nH]c1=O do in these assays?
D1 agonist: inactive; DRD3 antagonist: -71; D1 antag: inactive; D1 PAM: inactive; DRD3 agonist: inactive

How did COc1ccc(-c2nnn(CC(=O)N3CCN(c4ccc(F)cc4)CC3)n2)cc1 do in these assays?
D1 agonist: inactive; DRD3 antagonist: inactive; D1 antag: inactive; D1 PAM: inactive; DRD3 agonist: inactive

Results for C/C(Cn1cnc([N+](=O)[O-])n1)=N/NC(=O)COc1c(Cl)cc(Cl)cc1Cl ?
D1 agonist: inactive; DRD3 antagonist: inactive; D1 antag: -30; D1 PAM: inactive; DRD3 agonist: inactive

What do the screens show for `Cc1cccn2c(Nc3ccccc3)c(-c3ccccn3)nc12`?
D1 agonist: inactive; DRD3 antagonist: inactive; D1 antag: inactive; D1 PAM: inactive; DRD3 agonist: inactive

What do the screens show for `CCC(=O)N1CCc2cc(S(=O)(=O)NC(C(=O)NCCc3cccc(C)c3)C(C)C)ccc21` (stereo unspecified)?
D1 agonist: inactive; D1 antag: -62; D1 PAM: inactive; DRD3 agonist: inactive

How did CC1=CC2C(C(O)CC3(C)C2CC(C)C32OCOC23COCO3)C2(C)C/C(=C\O)C(=O)C=C12 (stereo unspecified) do in these assays?
DRD3 antagonist: inconclusive; DRD3 agonist: inactive

How did CC(=O)c1ccc(NC(=O)CN(C)S(=O)(=O)c2cccc3nsnc23)cc1 do in these assays?
D1 agonist: inactive; D1 antag: inactive; D1 PAM: inactive; DRD3 agonist: inactive

How did CCOCCCNC(=O)C(c1ccc(Cl)cc1)N1CCC2(CC1)OCCO2 (stereo unspecified) do in these assays?
D1 agonist: inactive; DRD3 antagonist: -55; D1 antag: inactive; D1 PAM: inactive; DRD3 agonist: inactive

What do the screens show for `Cc1cc(C)c2c(=O)n(CC(=O)NC3CCCC3)sc2n1`?
D1 agonist: inactive; DRD3 antagonist: inactive; D1 antag: inactive; D1 PAM: inactive; DRD3 agonist: inactive

Results for CCOCCc1nnc(NC(=O)C(=O)c2cc(C)n(-c3ccc(C)c(C)c3)c2C)s1 ?
D1 agonist: inactive; D1 antag: inactive; D1 PAM: inactive; DRD3 agonist: inactive

Results for COc1ccc(CNCc2ccc3ccccc3c2)c(OC)c1 ?
D1 agonist: 33.9; DRD3 antagonist: inconclusive; D1 antag: inactive; D1 PAM: inactive; DRD3 agonist: inactive

How did Cc1ccc(NC(=O)COc2cccc(-n3cnnn3)c2)cc1[N+](=O)[O-] do in these assays?
D1 agonist: inactive; DRD3 antagonist: inactive; D1 antag: -45; D1 PAM: inactive; DRD3 agonist: inactive

What do the screens show for `CCOc1ccc(S(=O)(=O)N(C)c2ccc(OCC(=O)N3c4ccc(C)cc4C4CN(C)CCC43)cc2)cc1` (stereo unspecified)?
D1 agonist: inactive; DRD3 antagonist: inactive; D1 antag: -40; D1 PAM: inactive; DRD3 agonist: inactive

Results for Cc1nc2sccn2c(=O)c1S(=O)(=O)NCC1CCN(Cc2ccccc2Cl)CC1 ?
D1 agonist: inactive; DRD3 antagonist: inactive; D1 antag: -66; D1 PAM: inactive; DRD3 agonist: inactive

What do the screens show for `CCOC(=O)C1CCCN(C(=O)/C=C/c2ccccc2[N+](=O)[O-])C1` (stereo unspecified)?
D1 agonist: inactive; DRD3 antagonist: inactive; D1 antag: inactive; D1 PAM: inactive; DRD3 agonist: inactive

How did Cc1ccc(NC(=S)NNc2ncc(C(F)(F)F)cc2Cl)cc1 do in these assays?
D1 agonist: inactive; DRD3 antagonist: -68.4; D1 antag: inactive; D1 PAM: inactive; DRD3 agonist: inactive

Results for O=C(COC(=O)c1ccccc1)NC1CCCC1 ?
D1 agonist: inactive; DRD3 antagonist: inactive; D1 antag: inactive; D1 PAM: inactive; DRD3 agonist: inactive

Results for CC(C)c1ccc(C(=O)NNC(=O)C2C3CCC(C3)C2C(=O)O)cc1 (stereo unspecified) ?
D1 agonist: inactive; D1 antag: -75; D1 PAM: inactive

Results for Cc1ccc(-c2nnc(Nc3ccc(F)cc3)c3ccccc23)cc1S(=O)(=O)NC(C)C ?
D1 agonist: inactive; D1 antag: -34; D1 PAM: inactive; DRD3 agonist: inactive

How did COc1ccccc1NC(=S)NCC1CCC(CNC(=S)Nc2ccccc2OC)CC1 (stereo unspecified) do in these assays?
D1 agonist: inactive; DRD3 antagonist: inactive; D1 antag: -85; D1 PAM: inactive; DRD3 agonist: inactive

Results for Cc1ccc(CNC(=O)C2CCN(S(=O)(=O)c3c(C)noc3/C=C/c3ccccc3F)CC2)o1 ?
D1 agonist: inactive; D1 antag: inactive; D1 PAM: inactive; DRD3 agonist: inactive

Results for COc1cc2cc(C(=O)N3CCc4ccccc4C3)[nH]c2cc1OC ?
D1 agonist: inactive; DRD3 antagonist: inactive; D1 antag: -33; D1 PAM: inactive; DRD3 agonist: inactive

What do the screens show for `Cc1cccc(NC(=O)c2ccc(CN3CC(=O)N4CCCCC4C3=O)cc2)c1C` (stereo unspecified)?
D1 agonist: inactive; D1 antag: inactive; D1 PAM: inactive; DRD3 agonist: inactive

Results for O=[S+]([O-])(c1ccc(N2CCOCC2)nc1)N1CCN([S+](=O)([O-])c2c(F)cccc2F)CC1 ?
D1 agonist: inactive; D1 antag: inactive; D1 PAM: inactive

How did Cc1nn(CCC(=O)NCc2ccc(Cl)cc2)c(=O)c2nn(-c3ccccc3)c(C)c12 do in these assays?
D1 agonist: inactive; D1 antag: inactive; D1 PAM: inactive; DRD3 agonist: 57

How did Cc1ccc(NC(=O)Nc2ccc3c(c2)CCC3)cc1C do in these assays?
D1 agonist: inactive; DRD3 antagonist: inactive; D1 antag: inactive; D1 PAM: inactive; DRD3 agonist: inactive

Results for Cc1ccc(NC(=S)NNC(=O)Nc2ccccc2)cc1 ?
D1 agonist: inactive; DRD3 antagonist: -52; D1 antag: inactive; D1 PAM: inactive; DRD3 agonist: inactive

Results for COC(=O)c1cc(Cl)c(NC(=O)C(C)C)cc1OC ?
D1 agonist: inactive; DRD3 antagonist: inactive; D1 antag: inactive; D1 PAM: inactive; DRD3 agonist: inactive

What do the screens show for `COc1ccc(N2CCN(C(CNS(=O)(=O)c3c(C)cc(C)cc3C)c3ccco3)CC2)cc1` (stereo unspecified)?
D1 agonist: inactive; D1 PAM: inactive; DRD3 agonist: inactive

Results for OC(CNC1CCCC1)COc1ccc(-c2ccccc2)cc1 (stereo unspecified) ?
D1 agonist: inactive; DRD3 antagonist: inactive; D1 antag: inactive; D1 PAM: inactive; DRD3 agonist: inactive

How did CCc1cccc(C)c1NS(=O)(=O)c1ccc(-n2cccn2)cc1 do in these assays?
D1 agonist: inactive; D1 antag: -47; D1 PAM: inactive; DRD3 agonist: inactive

What do the screens show for `COc1ccc(OC)c(CCNC(=O)Cn2sc3nc(C)cc(C)c3c2=O)c1`?
D1 agonist: inactive; D1 antag: -47.8; D1 PAM: inactive

Results for Cc1ccc(/C=C(\C#N)C(=O)Nc2c(C)cccc2C)s1 ?
D1 agonist: inactive; DRD3 antagonist: -80; D1 antag: inactive; D1 PAM: inactive; DRD3 agonist: inactive

What do the screens show for `Cc1cccc(N(C)C(=S)Oc2ccc3ccccc3c2)c1`?
D1 agonist: inactive; DRD3 antagonist: -64.7; D1 antag: -33.5; D1 PAM: inactive; DRD3 agonist: inactive
